PubChem BioAssay AID1159580 (chemical genetic matrix, 2015)
Values joined by “and” are separate entries in the source; they are usually repeats but may differ in a detail not shown here. Equal entries are not always repeated. In all, about 5,500 compounds went through this assay and about 2,000 (36%) were called active. Roughly 18% stayed inconclusive and do not appear here. Cut-off read from the data, not from the text of the source: active = normalized growth mostly below about 0.91 (no sharp cut-off); inconclusive = no clear call, values can overlap the other calls; inactive = mostly above about 0.92. The list shows a part of the results.

Assay: chemical genetic growth profiling, strain panel (AID 1159580);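 note: tested at 20 µM; growth read once vehicle control cultures reached saturation at 30 °C; 1 = growth at the plate median or of vehicle wells; lower values mean less growth of the strain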
Settings: S. cerevisiae deletion strains, growth OD

Measured: normalized growth

Nc1ccc(C(=O)NCC(=O)O)cc1
inactive: locus YAL021C, strain ccr4, stronger effect = lower value 1.02 | locus YAL026C, strain drs2, stronger effect = lower value 1.02 | locus YAL030W, strain snc1, stronger effect = lower value 0.998 | locus YBL061C, strain skt5, stronger effect = lower value 1.01 | locus YBR009C, strain hhf1, stronger effect = lower value 1.01 | locus YBR021W, strain FUR4, stronger effect = lower value 1.01 | locus YBR023C, strain chs3, stronger effect = lower value 1.02 | locus YBR171W, strain sec66, stronger effect = lower value 1.02 | locus YBR229C, strain ROT2, stronger effect = lower value 1 | locus YBR231C, strain swc5, stronger effect = lower value 1.01 | locus YBR279W, strain paf1, stronger effect = lower value 1.01 | locus YCL011C, strain gbp2, stronger effect = lower value 1.02 | locus YCL016C, strain dcc1, stronger effect = lower value 1.02 | locus YCL029C, strain bik1, stronger effect = lower value 1 | locus YCL069W, strain vba3, stronger effect = lower value 1 | locus YCR088W, strain abp1, stronger effect = lower value 1.01 | locus YDL005C, strain med2, stronger effect = lower value 1.01 | locus YDL035C, strain GPR1, stronger effect = lower value 1.01 | locus YDL040C, strain nat1, stronger effect = lower value 1 | locus YDL074C, strain BRE1, stronger effect = lower value 0.992 | locus YDL101C, strain DUN1, stronger effect = lower value 1 | locus YDL134C, strain PPH21, stronger effect = lower value 1.01 | locus YDL185W, strain tfp1, stronger effect = lower value 1.01 | locus YDL192W, strain arf1, stronger effect = lower value 1.01 | locus YDR001C, strain nth1, stronger effect = lower value 1.01 | locus YDR069C, strain doa4, stronger effect = lower value 1 | locus YDR101C, strain arx1, stronger effect = lower value 0.993 | locus YDR137W, strain rgp1, stronger effect = lower value 1.02 | locus YDR150W, strain NUM1, stronger effect = lower value 1.01 | locus YDR159W, strain sac3, stronger effect = lower value 0.979 | locus YDR162C, strain NBP2, stronger effect = lower value 1.01 | locus YDR195W, strain ref2 0.999 | locus YDR297W, strain sur2, stronger effect = lower value 1.02 | locus YDR318W, strain mcm21, stronger effect = lower value 1.02 | locus YDR334W, strain swr1, stronger effect = lower value 1.04 | locus YDR335W, strain msn5, stronger effect = lower value 1.02 | locus YDR388W, stronger effect = lower value 1 | locus YDR392W, strain spt3, stronger effect = lower value 1.03 | locus YDR502C, strain sam2, stronger effect = lower value 1.01 | locus YEL003W, strain gim4, stronger effect = lower value 1.02 | locus YEL037C, strain rad23, stronger effect = lower value 0.998 | locus YEL061C, strain CIN8 (second series), stronger effect = lower value 1.01 | locus YEL061C, strain CIN8, stronger effect = lower value 1 | locus YER015W, strain faa2, stronger effect = lower value 0.996 | locus YER016W, strain bim1, stronger effect = lower value 1.02 | locus YER110C, stronger effect = lower value 1.02 | locus YER111C, strain swi4, stronger effect = lower value 0.996 | locus YER155C, strain BEM2 (second series), stronger effect = lower value 1.02 | locus YER155C, strain BEM2, stronger effect = lower value 0.994 | locus YER167W, strain BCK2, stronger effect = lower value 1.01 | locus YFR010W, strain ubp6, stronger effect = lower value 0.999 | locus YGL078C, strain dbp3, stronger effect = lower value 1.02 | locus YGL086W, strain mad1, stronger effect = lower value 1.01 | locus YGL167C, strain pmr1, stronger effect = lower value 1.02 | locus YGL173C, strain kem1, stronger effect = lower value 1.01 | locus YGL227W, strain vid30, stronger effect = lower value 1 | locus YGL240W, strain doc1, stronger effect = lower value 0.993 | locus YGL248W, strain PDE1, stronger effect = lower value 0.992 | locus YGL253W, strain hxk2, stronger effect = lower value 1.02 | locus YGR135W, strain pre9, stronger effect = lower value 1.04 | locus YGR229C, strain SMI1, stronger effect = lower value 0.99 | locus YGR252W, strain gcn5, stronger effect = lower value 1.01 | locus YHR013C, strain ard1, stronger effect = lower value 1.03 | locus YHR027C, strain rpn1, stronger effect = lower value 1.02 | locus YHR030C, strain SLT2, stronger effect = lower value 1.01 and 0.968 | locus YHR079C, strain IRE1 (second series), stronger effect = lower value 1.01 | locus YHR079C, strain IRE1, stronger effect = lower value 0.971 | locus YHR094C, strain hxt1, stronger effect = lower value 1.01 | locus YHR129C, strain ARP1, stronger effect = lower value 1 | locus YHR142W, strain chs7, stronger effect = lower value 1.02 | locus YHR200W, strain rpn10, stronger effect = lower value 1.02 | locus YIL066C, strain RNR3, stronger effect = lower value 1 | locus YIL073C, strain SPO22, stronger effect = lower value 1.05 | locus YIL125W, strain kgd1, stronger effect = lower value 1.01 | locus YIR030C, strain dcg1, stronger effect = lower value 1 | locus YJL092W, strain hpr5, stronger effect = lower value 1.02 | locus YJL095W, strain BCK1 (second series), stronger effect = lower value 1.01 | locus YJL095W, strain BCK1, stronger effect = lower value 0.985 and 0.967 | locus YJL115W, strain asf1, stronger effect = lower value 1.02 | locus YJL129C, strain trk1, stronger effect = lower value 1.02 | locus YJL134W, strain LCB3, stronger effect = lower value 1 | locus YJL154C, strain vps35, stronger effect = lower value 1 | locus YJL164C, strain tpk1, stronger effect = lower value 1.01 | locus YJL166W, strain qcr8, stronger effect = lower value 1.03 | locus YJL168C, strain set2, stronger effect = lower value 1 | locus YJL187C, strain SWE1 (second series), stronger effect = lower value 0.982 | locus YJR043C, strain POL32, stronger effect = lower value 1.01 | locus YJR066W, strain TOR1, stronger effect = lower value 0.928 | locus YJR075W, strain HOC1, stronger effect = lower value 0.999
